Assay results published in ChEMBL document CHEMBL1961873, “Compounds: GSK PKIS; Assays: Nanosyn kinase panel” (2012).

What was measured:
[1] = target: Sphingosine kinase 1 (Homo sapiens) (UniProt Q9NYA1); conditions: at 1 µM;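 note: mean SPHK1 inhibition value reported from the GSK PKIS kinase panel screen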
[2] = target: T1, Sphingosine kinase 2 (Homo sapiens) (UniProt Q9NRA0); conditions: at 0.1 µM
T1 sequence (whole entry): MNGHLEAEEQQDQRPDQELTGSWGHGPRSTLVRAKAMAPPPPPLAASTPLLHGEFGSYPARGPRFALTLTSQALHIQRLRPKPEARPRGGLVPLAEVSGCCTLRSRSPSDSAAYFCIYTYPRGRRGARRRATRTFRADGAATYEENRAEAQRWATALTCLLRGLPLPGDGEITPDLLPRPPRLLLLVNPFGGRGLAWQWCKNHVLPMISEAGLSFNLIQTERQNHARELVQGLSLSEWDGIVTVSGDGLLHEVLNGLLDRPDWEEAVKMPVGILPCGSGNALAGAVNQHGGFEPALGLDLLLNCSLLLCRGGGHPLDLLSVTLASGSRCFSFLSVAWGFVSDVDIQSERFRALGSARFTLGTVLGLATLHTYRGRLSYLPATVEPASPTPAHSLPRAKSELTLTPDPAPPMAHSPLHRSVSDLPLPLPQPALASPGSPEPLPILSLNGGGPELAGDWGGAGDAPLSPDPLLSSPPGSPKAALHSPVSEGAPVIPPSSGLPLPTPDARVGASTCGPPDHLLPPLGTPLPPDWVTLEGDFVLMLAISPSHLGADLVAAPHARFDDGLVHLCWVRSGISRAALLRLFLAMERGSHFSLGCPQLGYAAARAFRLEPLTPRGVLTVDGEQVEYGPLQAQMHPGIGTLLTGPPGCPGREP

[3] = target: T1, Sphingosine kinase 2 (Homo sapiens); conditions: at 1 µM
[4] = target: Casein kinase II subunit alpha (Homo sapiens) (UniProt P68400); conditions: at 0.1 µM
Chain of Casein kinase II subunit alpha (Homo sapiens) (P68400 whole entry, looked up): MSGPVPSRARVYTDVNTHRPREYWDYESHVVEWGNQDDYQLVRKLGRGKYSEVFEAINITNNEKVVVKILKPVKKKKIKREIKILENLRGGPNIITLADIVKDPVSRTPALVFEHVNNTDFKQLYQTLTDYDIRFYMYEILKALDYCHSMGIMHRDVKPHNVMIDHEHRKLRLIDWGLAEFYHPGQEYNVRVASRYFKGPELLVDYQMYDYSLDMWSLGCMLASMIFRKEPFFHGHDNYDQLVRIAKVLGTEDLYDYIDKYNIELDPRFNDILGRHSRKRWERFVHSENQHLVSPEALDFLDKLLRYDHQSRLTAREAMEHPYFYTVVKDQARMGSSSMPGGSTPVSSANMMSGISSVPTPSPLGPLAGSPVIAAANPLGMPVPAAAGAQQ

[5] = target: Casein kinase II subunit alpha (Homo sapiens) (UniProt P68400); conditions: at 1 µM
[6] = target: T2, Inhibitor of nuclear factor kappa-B kinase subunit alpha (Homo sapiens) (UniProt O15111); conditions: at 0.1 µM
T2 sequence (whole entry): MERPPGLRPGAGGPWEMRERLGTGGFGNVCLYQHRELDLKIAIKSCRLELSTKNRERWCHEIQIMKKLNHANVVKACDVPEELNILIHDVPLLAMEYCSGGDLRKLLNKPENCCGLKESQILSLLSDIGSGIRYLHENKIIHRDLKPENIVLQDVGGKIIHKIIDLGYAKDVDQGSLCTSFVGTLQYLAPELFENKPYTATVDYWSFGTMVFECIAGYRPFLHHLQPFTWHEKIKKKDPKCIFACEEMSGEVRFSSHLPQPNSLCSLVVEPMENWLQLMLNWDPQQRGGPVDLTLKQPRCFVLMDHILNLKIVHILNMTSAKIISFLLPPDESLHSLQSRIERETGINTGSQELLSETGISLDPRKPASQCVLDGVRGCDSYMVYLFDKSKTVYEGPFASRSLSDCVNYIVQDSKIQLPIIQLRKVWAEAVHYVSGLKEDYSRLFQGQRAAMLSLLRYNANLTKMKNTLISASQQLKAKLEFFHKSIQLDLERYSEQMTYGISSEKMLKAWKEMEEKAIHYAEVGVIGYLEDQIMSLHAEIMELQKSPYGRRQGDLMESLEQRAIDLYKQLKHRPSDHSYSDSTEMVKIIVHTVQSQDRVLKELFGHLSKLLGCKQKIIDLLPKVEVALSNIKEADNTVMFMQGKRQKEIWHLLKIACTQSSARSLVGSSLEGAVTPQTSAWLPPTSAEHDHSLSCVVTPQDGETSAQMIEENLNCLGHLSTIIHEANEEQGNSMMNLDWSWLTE

[7] = target: T2, Inhibitor of nuclear factor kappa-B kinase subunit alpha (Homo sapiens); conditions: at 1 µM
[8] = target: T3, Inhibitor of nuclear factor kappa-B kinase subunit beta (Homo sapiens) (UniProt O14920); conditions: at 0.1 µM
T3 sequence (whole entry): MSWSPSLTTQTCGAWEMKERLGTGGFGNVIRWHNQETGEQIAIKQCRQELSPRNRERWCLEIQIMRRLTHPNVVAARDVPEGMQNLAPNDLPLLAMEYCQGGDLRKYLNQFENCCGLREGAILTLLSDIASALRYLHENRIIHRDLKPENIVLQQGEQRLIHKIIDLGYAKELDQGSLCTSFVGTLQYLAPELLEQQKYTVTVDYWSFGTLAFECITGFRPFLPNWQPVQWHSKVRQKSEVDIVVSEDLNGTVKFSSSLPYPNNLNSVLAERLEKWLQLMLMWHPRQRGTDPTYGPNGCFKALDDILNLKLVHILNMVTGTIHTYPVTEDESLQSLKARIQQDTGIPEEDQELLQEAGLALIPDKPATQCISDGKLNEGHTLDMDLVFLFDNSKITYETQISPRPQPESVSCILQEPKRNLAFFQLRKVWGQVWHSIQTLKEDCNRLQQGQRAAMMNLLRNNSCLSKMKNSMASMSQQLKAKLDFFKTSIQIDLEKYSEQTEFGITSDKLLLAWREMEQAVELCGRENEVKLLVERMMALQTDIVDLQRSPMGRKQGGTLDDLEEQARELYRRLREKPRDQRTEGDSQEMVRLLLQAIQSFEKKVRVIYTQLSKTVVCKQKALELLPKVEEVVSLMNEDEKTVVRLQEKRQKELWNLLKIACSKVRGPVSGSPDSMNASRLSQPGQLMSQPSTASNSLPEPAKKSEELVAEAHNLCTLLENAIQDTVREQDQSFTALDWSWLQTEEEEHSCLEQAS

[9] = target: T3, Inhibitor of nuclear factor kappa-B kinase subunit beta (Homo sapiens); conditions: at 1 µM
[10] = target: T4, Inhibitor of nuclear factor kappa-B kinase subunit epsilon (Homo sapiens) (UniProt Q14164); conditions: at 0.1 µM
T4 sequence (whole entry): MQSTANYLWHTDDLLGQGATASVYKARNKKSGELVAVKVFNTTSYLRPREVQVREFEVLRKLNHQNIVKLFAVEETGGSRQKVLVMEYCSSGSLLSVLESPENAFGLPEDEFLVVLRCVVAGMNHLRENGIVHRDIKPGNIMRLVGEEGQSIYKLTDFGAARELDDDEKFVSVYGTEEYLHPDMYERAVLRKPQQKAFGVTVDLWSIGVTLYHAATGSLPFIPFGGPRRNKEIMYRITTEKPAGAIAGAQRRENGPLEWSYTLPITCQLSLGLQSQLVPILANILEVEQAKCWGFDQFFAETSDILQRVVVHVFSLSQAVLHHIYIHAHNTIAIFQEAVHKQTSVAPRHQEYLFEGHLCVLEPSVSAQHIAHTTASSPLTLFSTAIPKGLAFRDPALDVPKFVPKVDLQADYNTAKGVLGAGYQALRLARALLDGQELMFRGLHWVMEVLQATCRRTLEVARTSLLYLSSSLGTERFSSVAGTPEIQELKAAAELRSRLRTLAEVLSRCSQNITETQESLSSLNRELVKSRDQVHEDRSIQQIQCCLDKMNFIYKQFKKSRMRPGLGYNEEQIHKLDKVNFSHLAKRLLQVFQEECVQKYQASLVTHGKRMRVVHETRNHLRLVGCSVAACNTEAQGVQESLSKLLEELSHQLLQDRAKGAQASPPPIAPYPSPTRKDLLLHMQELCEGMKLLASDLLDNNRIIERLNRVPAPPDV

[11] = target: T4, Inhibitor of nuclear factor kappa-B kinase subunit epsilon (Homo sapiens); conditions: at 1 µM
[12] = target: T5, Serine/threonine-protein kinase Nek1 (Homo sapiens) (UniProt Q96PY6); conditions: at 0.1 µM
T5 sequence (whole entry): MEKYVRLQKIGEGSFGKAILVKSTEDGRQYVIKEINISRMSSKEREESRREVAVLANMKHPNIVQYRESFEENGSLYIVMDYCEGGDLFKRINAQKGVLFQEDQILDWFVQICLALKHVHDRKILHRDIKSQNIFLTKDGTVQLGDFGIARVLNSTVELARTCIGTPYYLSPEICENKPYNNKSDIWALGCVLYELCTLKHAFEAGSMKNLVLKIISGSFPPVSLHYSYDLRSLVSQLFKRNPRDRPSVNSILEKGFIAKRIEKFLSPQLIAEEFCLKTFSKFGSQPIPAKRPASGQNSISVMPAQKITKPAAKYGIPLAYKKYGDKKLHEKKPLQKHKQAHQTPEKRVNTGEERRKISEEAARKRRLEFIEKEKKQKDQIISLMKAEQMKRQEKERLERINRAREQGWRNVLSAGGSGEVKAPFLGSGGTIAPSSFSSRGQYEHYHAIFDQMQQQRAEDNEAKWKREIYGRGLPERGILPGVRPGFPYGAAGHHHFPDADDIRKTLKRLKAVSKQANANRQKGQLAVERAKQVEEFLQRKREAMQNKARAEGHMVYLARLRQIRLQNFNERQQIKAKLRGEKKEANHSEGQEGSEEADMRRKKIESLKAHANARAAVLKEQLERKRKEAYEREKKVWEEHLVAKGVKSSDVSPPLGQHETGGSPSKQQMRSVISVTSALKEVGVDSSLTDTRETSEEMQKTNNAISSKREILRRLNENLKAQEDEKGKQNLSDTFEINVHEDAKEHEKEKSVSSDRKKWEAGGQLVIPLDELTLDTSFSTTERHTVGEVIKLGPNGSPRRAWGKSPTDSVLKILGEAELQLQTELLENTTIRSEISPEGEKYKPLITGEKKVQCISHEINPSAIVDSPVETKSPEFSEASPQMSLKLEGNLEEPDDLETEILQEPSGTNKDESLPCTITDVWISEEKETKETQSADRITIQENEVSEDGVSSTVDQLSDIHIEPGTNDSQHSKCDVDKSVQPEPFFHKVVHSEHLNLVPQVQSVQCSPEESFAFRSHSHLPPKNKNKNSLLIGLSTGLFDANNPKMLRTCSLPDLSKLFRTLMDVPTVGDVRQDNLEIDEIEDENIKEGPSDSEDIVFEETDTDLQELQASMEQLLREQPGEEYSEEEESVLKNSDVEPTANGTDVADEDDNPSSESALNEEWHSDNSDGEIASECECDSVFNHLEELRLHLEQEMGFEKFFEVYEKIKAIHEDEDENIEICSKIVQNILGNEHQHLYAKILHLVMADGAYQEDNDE

[13] = target: T5, Serine/threonine-protein kinase Nek1 (Homo sapiens); conditions: at 1 µM
[14] = target: T6, Serine/threonine-protein kinase Nek2 (Homo sapiens) (UniProt P51955); conditions: at 0.1 µM
T6 sequence (whole entry): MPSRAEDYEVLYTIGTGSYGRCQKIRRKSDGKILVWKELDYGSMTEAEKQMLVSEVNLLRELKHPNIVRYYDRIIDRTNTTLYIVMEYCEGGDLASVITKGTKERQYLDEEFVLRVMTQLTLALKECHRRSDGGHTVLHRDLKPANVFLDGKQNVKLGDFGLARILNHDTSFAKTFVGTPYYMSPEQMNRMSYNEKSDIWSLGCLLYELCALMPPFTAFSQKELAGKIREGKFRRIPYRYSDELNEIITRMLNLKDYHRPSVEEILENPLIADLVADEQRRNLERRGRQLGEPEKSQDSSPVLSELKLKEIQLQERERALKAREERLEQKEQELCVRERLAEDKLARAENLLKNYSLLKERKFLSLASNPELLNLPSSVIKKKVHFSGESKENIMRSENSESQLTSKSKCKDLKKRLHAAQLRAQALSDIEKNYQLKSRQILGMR

[15] = target: T6, Serine/threonine-protein kinase Nek2 (Homo sapiens); conditions: at 1 µM
[16] = target: Serine/threonine-protein kinase Nek6 (Homo sapiens) (UniProt Q9HC98); conditions: at 0.1 µM
Chain of Serine/threonine-protein kinase Nek6 (Homo sapiens) (Q9HC98 whole entry): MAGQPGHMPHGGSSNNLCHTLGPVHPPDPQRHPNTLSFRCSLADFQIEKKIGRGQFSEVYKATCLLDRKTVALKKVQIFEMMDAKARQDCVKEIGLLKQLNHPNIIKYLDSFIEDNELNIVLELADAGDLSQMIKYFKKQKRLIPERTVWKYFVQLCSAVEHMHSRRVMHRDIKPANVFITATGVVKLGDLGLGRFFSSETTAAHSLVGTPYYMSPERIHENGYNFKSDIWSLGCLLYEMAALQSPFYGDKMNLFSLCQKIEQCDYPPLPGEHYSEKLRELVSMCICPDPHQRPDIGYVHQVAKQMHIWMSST

[17] = target: Serine/threonine-protein kinase Nek6 (Homo sapiens) (UniProt Q9HC98); conditions: at 1 µM
[18] = target: Serine/threonine-protein kinase Nek7 (Homo sapiens) (UniProt Q8TDX7); conditions: at 0.1 µM
Chain of Serine/threonine-protein kinase Nek7 (Homo sapiens) (Q8TDX7 whole entry, looked up): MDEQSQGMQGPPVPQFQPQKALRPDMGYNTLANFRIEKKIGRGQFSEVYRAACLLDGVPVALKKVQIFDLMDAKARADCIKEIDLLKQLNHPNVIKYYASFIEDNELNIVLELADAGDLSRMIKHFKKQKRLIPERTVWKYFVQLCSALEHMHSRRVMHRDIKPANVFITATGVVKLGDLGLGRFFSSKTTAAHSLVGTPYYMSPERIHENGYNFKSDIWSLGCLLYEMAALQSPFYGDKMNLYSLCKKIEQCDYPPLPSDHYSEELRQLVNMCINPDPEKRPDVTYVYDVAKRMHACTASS

[19] = target: Serine/threonine-protein kinase Nek7 (Homo sapiens) (UniProt Q8TDX7); conditions: at 1 µM
[20] = target: T7, Serine/threonine-protein kinase Nek9 (Homo sapiens) (UniProt Q8TD19); conditions: at 0.1 µM;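 note: reported value is the mean percent inhibition of NEK9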
T7 sequence (whole entry): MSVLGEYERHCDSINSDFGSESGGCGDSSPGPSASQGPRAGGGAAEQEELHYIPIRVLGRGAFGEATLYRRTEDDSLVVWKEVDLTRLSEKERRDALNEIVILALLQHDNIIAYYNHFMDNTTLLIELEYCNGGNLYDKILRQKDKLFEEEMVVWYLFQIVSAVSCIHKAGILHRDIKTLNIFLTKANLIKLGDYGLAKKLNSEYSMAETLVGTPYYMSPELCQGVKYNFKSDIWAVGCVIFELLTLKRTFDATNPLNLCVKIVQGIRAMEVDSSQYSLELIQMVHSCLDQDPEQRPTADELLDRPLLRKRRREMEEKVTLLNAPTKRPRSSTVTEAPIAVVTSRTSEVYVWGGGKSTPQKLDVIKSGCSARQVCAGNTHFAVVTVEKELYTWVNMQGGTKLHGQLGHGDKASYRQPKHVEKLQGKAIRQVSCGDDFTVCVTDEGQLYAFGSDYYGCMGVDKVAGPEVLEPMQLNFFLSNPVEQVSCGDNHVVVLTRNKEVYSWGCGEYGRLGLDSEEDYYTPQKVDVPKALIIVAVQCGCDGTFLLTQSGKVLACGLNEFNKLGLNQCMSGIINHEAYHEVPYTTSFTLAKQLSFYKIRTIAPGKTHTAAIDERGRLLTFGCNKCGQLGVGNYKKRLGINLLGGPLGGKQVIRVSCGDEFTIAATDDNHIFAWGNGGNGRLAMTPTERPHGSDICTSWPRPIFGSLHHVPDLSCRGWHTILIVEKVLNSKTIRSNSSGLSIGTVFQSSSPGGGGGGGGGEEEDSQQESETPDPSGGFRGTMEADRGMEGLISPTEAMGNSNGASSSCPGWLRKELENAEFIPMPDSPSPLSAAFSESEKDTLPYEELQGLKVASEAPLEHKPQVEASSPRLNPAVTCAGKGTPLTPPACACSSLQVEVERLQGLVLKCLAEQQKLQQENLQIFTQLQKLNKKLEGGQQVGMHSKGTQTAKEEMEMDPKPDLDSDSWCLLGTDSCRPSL

Chain of Sphingosine kinase 1 (Homo sapiens) (Q9NYA1 whole entry): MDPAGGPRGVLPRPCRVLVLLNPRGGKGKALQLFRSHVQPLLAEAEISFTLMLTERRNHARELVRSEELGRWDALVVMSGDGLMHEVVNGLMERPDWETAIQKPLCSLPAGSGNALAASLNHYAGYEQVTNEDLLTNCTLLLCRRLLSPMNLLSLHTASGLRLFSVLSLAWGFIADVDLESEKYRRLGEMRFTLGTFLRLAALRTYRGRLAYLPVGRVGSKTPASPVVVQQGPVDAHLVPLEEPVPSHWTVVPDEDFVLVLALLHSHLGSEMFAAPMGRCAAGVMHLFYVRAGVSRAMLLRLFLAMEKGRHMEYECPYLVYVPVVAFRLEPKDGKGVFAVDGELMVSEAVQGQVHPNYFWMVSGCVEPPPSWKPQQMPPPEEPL

Compound | inhibition [1] | inhibition [2] | inhibition [3] | inhibition [4] | inhibition [5] | inhibition [6] | inhibition [7] | inhibition [8] | inhibition [9] | inhibition [10] | inhibition [11] | inhibition [12] | inhibition [13] | inhibition [14] | inhibition [15] | inhibition [16] | inhibition [17] | inhibition [18] | inhibition [19] | inhibition [20]
C[C@@H](Oc1cc(-n2cnc3ccc(OC[C@@H](O)CO)cc32)sc1C(N)=O)c1ccccc1Cl | 0.3% | 0% | 0.27% | 1.09% | 10.2% | -0.83% | -3.48% | -3.56% | -1.92% | -2.16% | -0.86% | 13.6% | 55% | 3.01% | 19.7% | -1.54% | -3.82% | 0.63% | 0.36% | 62.4%
c1ccc(Cc2nc3ccc(Nc4ncnc5ccccc45)cc3[nH]2)cc1 | -0.48% | 0.11% | -0.64% | 3.02% | 9.95% | -0.9% | 6.86% | 5.53% | 8.45% | 5.38% | 4.77% | 0.8% | 6.65% | 4.56% | 2.85% | 3.06% | 4.77% | 3.7% | 3.14% | 7.36%
